Results as given in PubChem BioAssay.
Values without a mark were called inactive. Calls of active or inactive are those of the source.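 The calls were made as follows, unless noted: active = inhibition above 50%; inactive = the rest.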

Test: antimalarial activity against Dd2 strain (AID 2302;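 active = growth inhibition above 50% at the single 2 µM test dose, taken to imply half-maximal potency below 2 µM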;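 also: 0% = DMSO untreated growth and 100% = chloroquine plus artemisinin killed control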)
Settings: P. falciparum Dd2 in RBCs, LDH growth readout, 72 h; at 2 µM; hits give high values

| SMILES | growth inhibition |
| --- | --- |
| CCCCN1CCN(CCCCNc2c3ccccc3nc3ccccc23)CC1 | 5% |
| NC(=NCCCCC1CCCCC1)c1cccc(C(N)=NCCCCC2CCCCC2)n1 | 19% |
| O=C1OC(c2ccccc2)(c2ccccc2)CN1CC1CCN(Cc2ccc(O)c(Cl)c2)CC1 | 90% (active) |
| CCn1c(Sc2ccc(C#N)c([N+](=O)[O-])c2)nnc1-c1cccc(Cl)c1 | 88% (active) |

Test: HepG2 cytotoxicity, primary screen, cytotoxicity control for P. falciparum antimalarial project, cell-based, ATP luminescence (AID 2303);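 also: 0% = DMSO wells and 100% = digitonin-killed cells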
Settings: HepG2 viability, 24-48 h, at 10 µM, hits give high values

| SMILES | inhibition |
| --- | --- |
| CC(C)c1ccc(CN(C)CCCCNC(=O)c2ccc(NC(=O)c3ccc(Cl)cc3)cc2)cc1 | 17% |
| CC(C)n1c(C2CCN(CC3CCN(C(=O)/C=C/c4ccc(Cl)c(Cl)c4)CC3)CC2)nc2ccccc21 | 36% |
| Cn1nc(C(F)(F)F)c(-c2ccc(F)cc2)c1NC(=O)Nc1ccc(F)cc1F | 11% |
| COc1cccc2sc(N3CCN(C(=O)c4ccc([N+](=O)[O-])o4)CC3)nc12 | -17% |
| COc1ccc2nccc(NC(=O)CNCc3ccc(-c4ccccc4)cc3)c2c1 | 11% |
| O=C(Nc1ccc(Cn2ncc(N3CCCNCC3)c(Cl)c2=O)cc1)Nc1cc(Cl)cc(Cl)c1 | 3% |
| COc1cc(C(=O)Nc2nc3ccccc3[nH]2)ccc1OCC(=O)Nc1cccc(C(F)(F)F)c1 | 33% |
| O=C(NCC1CC1)C1CCN(C(c2ccccc2)c2ccc(Cl)c(Cl)c2)CC1 (stereo not drawn) | 7% |
| CN1CCN(CCCN(Cc2cccc(-c3cccc(CNCCc4ccccc4)c3)c2)C(=O)Nc2ccccc2)CC1 | 92% (active) |
| O=C(Nc1ccc(F)c(C(F)(F)F)c1)N[C@H]1CCN(CCCCCNC(=O)[C@@H]2C[C@H]2c2ccc(Cl)c(Cl)c2)C1 | 46% |
| CC(Cc1ccc(OCc2ccccc2)cc1)Nc1nc2ccccc2c(=O)[nH]1 (stereo not drawn) | 2% |
| CCCCCCP(=O)(COc1ccc(CCN(CC(O)COc2cccc3[nH]c(C(N)=O)cc23)CC(O)COc2cccc3[nH]c(C(N)=O)cc23)cc1)OCCCC (stereo not drawn) | -10% |
| Cc1cc(N[C@@H](CC(C)C)C(=O)NCCOc2ccccc2)nc(Nc2ccccc2)n1 | 9% |
| Cc1cccc2[nH]c(-c3cccc(-c4cccc(CNCc5cccc(N)c5)c4)c3)nc12 | 14% |
| Cc1ccc(-n2[nH]c(C)c(N=Nc3cccc(-c4cccc(NC(=O)OC(C)(C)C)c4)c3O)c2=O)cc1C | 39% |
| O=C(Nc1ccc(NC2=NCCN2)cc1)Nc1ccc(NC2=NCCN2)cc1 | -6% |
| CCn1c(-c2nonc2N)nc2cnc(Oc3cccc(NC(=O)c4ccc(OCCN5CCCC5)cc4)c3)cc21 | 25% |
| CC[C@H](C)CNC(=O)c1cncc(-c2cccc(CNCCCc3ccccc3)c2)c1 | 9% |
| COc1ccc(-c2cccc(NC(=O)c3cccc(Cl)c3)c2)cc1CN1CCCN(C)CC1 | 20% |
| Cc1cccc2[nH]cc(C3CCN(CCC4CCN(C(=O)/C=C/c5ccc(Cl)c(Cl)c5)CC4)CC3)c12 | 13% |

| SMILES | inhibition |
| --- | --- |
| Cc1ccc(-c2noc(COc3ccccc3C(=O)NC3CCCC3)n2)cc1 | 9% |
| COc1ccc(NC(=O)[C@H](Cc2ccccc2)Nc2cc(C)nc(NCc3ccccc3C)n2)cc1 | 16% |
| CC1CCCN1Cc1cccc(-c2ccc(C(=O)NCCOc3ccccc3)s2)c1 (stereo not drawn) | 26% |
| COc1ccc(-c2cccc(NC(=O)c3ccc(Cl)cc3)c2)cc1CN1CCNCC1 | 52% (active) |
| CC(C)(C)Cn1cc(-c2ccc(C(=O)NCCc3ccc(S(C)(=O)=O)cc3)cc2)c(N)n1 (tested in a mixture with another compound) | 7% |
| CCCC[C@@H](C(=O)NCCc1ccc(Cl)cc1)N1C(=O)CCC1C(=O)Nc1ccc(Cl)c(Cl)c1 (stereo partly drawn) | 4% |
| COc1ccc(-c2csc(NC(=O)CCC(=O)O)n2)cc1OC | 63% (active) |
| CCN(CC)CCOc1ccc(C(O)(C#CC(O)(c2ccc(C)cc2)c2ccc(OCCN(CC)CC)cc2)c2ccc(C)cc2)cc1 (stereo not drawn) | 94% (active) |
| COCc1nc(-c2ccccc2)nc(N2CCN(C(=O)NC(C)C)CC2)c1Cc1ccccc1F | 35% |
| CN(C)c1ccc(-c2csc(C(=O)NCC3CCN(CCC(C)(C)C)C3)c2)cc1 (stereo not drawn) | 29% |
| N#Cc1ccc(-c2cnc3ccc(NCc4ccc(S(N)(=O)=O)cc4)nn23)cc1 | 7% |
| O=C(N[C@@H]1C[C@H]1c1ccccc1)N(CCCn1ccnc1)Cc1csc(-c2ccc(CNCc3ccccc3)cc2)n1 | 6% |
| Cc1nnc2c(NC(=O)/C=C/c3ccc(OC(F)(F)F)cc3)cc3cc(Cl)ccc3n12 | 19% |
| CCn1c(C(C)C)cc2c3c(N)nc(N)nc3ccc21 | 67% (active) |
| Cc1cccc2[nH]c(-c3ccc(-c4ccc(NC(=O)Nc5ccc(Cl)cc5)cc4)s3)nc12 | 78% (active) |
| CCCCN1CCN(CCCCNc2c3ccccc3nc3ccccc23)CC1 | 27% |
| NC(=NCCCCC1CCCCC1)c1cccc(C(N)=NCCCCC2CCCCC2)n1 | 99% (active) |
| O=C1OC(c2ccccc2)(c2ccccc2)CN1CC1CCN(Cc2ccc(O)c(Cl)c2)CC1 | 26% |
| CCn1c(Sc2ccc(C#N)c([N+](=O)[O-])c2)nnc1-c1cccc(Cl)c1 | -5% |
